Where a name gives a salt, the structure may show the parent alone.
Legend:
[1] = test system: Vero E6 infected with SARS-CoV-2; assay: morphology score (similarity to uninfected cells); higher = more like uninfected cells; settings: 24 h
[2] = test system: Vero E6 infected with SARS-CoV-2; assay: SARS-CoV-2 infection rate relative to infected DMSO; higher = more infection, active = 60 or less; settings: 24 h

| Compound | morphology score [1] | SARS-CoV-2 infection rate [2] |
| --- | --- | --- |
| COc1ccc2c(OCc3nnc4ccc(-c5ccccc5)nn34)ccnc2c1 (10 µM) | 0.0318 | 110% (inactive) |
| Cc1ccc(C(=O)C(C)CN2CCCCC2)cc1 (stereo not drawn) [tolperisone] (10 µM) | 0.383 | 83.5% (inactive) |
| C[C@@H](O)[C@H]1C(=O)N2C(C(=O)O)=C(S[C@@H]3CN[C@H](C(=O)N(C)C)C3)[C@H](C)[C@H]12 [meropenem] (10 µM) | 0.0366 | 104% (inactive) |
| CCCCCCCCCCCCCCCC(=O)C(F)(F)F (10 µM) | 0.158 | 97% (inactive) |
| COc1cccc(N2CCN(C3=Nc4c(F)cccc4[C@H](CC(=O)O)N3c3cc(C(F)(F)F)ccc3OC)CC2)c1 [letermovir] (10 µM) | -0.0548 | 109% (inactive) |
| Cc1cc(OCCCS(C)(=O)=O)cc(C)c1-c1cccc(COc2ccc3c(c2)OC[C@H]3CC(=O)O)c1 (10 µM) | 0.0278 | 108% (inactive) |
| CCc1ccc(C2=CC(C)(C)Sc3ccc(C#Cc4ccc(C(=O)O)cc4)cc32)cc1 (10 µM) | -0.0119 | 111% (inactive) |
| O=C1CCCC(=O)C1C(=O)c1ccc(C(F)(F)F)cc1[N+](=O)[O-] [nitisinone] (10 µM) | 0.0537 | 110% (inactive) |
| Oc1cccc(Nc2ncc(F)c(Nc3cccc(O)c3)n2)c1 (0.833333 µM) | 0.183 | 100% (inactive) |
| N.N.[Cl][Pt][Cl] [cisplatin] (10 µM) | 0.0556 | 111% (inactive) |
| CC1(C)O[C@@H]2C[C@H]3[C@@H]4CCC5=CC(=O)C=C[C@]5(C)[C@H]4[C@@H](O)C[C@]3(C)[C@]2(C(=O)CO)O1 [desonide] (10 µM) | 0.0066 | 107% (inactive) |
| S=C(S)N1CCCC1 [pyrrolidine-dithiocarbamate] (0.833333 µM) | 0.106 | 98% (inactive) |
| Cn1cnc2c(F)c(Nc3ccc(Br)cc3F)c(C(=O)NOCCO)cc21 [binimetinib] (0.833333 µM) | -0.00339 | 110% (inactive) |
| CCC(NC(C)C)C(O)c1ccc(O)c(O)c1 (stereo not drawn) [isoetharine] (10 µM) | 0.128 | 93% (inactive) |
| CCSC(=N)N [EIT-hydrobromide] (10 µM) | -0.0504 | 102% (inactive) |
| COc1ccc2nc3cc(Cl)ccc3c(Nc3cc(CN4CCCC4)c(O)c(CN4CCCC4)c3)c2n1 [pyronaridine] (0.833333 µM) | 0.282 | 100% (inactive) |
| O=C(c1ccc(F)cc1)N1CCC[C@H](c2nc(-c3ccc(F)cc3)no2)C1 (10 µM) | 0.242 | 93.5% (inactive) |
| OCc1ccccc1O[C@@H]1O[C@H](CO)[C@@H](O)[C@H](O)[C@H]1O [salicin] (10 µM) | 0.153 | 99% (inactive) |
| CCN1CCN(c2ccc(C(C)(C)NC(=O)c3cc4[nH]c5ccccc5c(=O)c4cc3F)cn2)CC1 (10 µM) | 0.572 | 55% (active) |
| COc1ccc(NS(=O)(=O)c2ccc(N)cc2)nn1 [sulfamethoxypyridazine] (10 µM) | 0.0793 | 110% (inactive) |
| OCCN1CCN(CC/C=C2/c3ccccc3Sc3ccc(C(F)(F)F)cc32)CC1 [flupentixol] (10 µM) | 0.506 | 79% (inactive) |
| NC(=O)Cc1cccc(C(=O)c2ccccc2)c1N [nepafenac] (10 µM) | 0.0605 | 120% (inactive) |

| Compound | morphology score [1] | SARS-CoV-2 infection rate [2] |
| --- | --- | --- |
| CO[C@H]1/C=C\C=C(/C)C(=O)NC2=CC(=O)C(NCCN(C)C)=C(C[C@@H](C)C[C@H](OC)[C@H](O)[C@@H](C)/C=C(\C)[C@@H]1OC(N)=O)C2=O [alvespimycin] (10 µM) | 0.255 | 91% (inactive) |
| O=C1OC(OC(=O)c2cccnc2Nc2cccc(C(F)(F)F)c2)c2ccccc21 (stereo not drawn) [talniflumate] (10 µM) | -0.0899 | 108% (inactive) |
| CC[C@H]1CN2CC[C@H]1C[C@@H]2[C@@H](O)c1ccnc2ccc(OC)cc12 [hydroquinidine] (10 µM) | 0.301 | 90% (inactive) |
| O=[N+]([O-])O[C@@H]1CO[C@H]2[C@@H]1OC[C@@H]2O [isosorbide-mononitrate] (10 µM) | -0.103 | 110% (inactive) |
| CC12CCC(CC1=O)C2(C)C (stereo not drawn) [camphor-(+)] (10 µM) | 0.101 | 107% (inactive) |
| N[C@@H](CC(=O)Nc1ccc(Oc2cc(F)c(F)cc2Br)cc1)C(=O)O (10 µM) | 0.233 | 98% (inactive) |
| CCCCOc1ccc(-c2cncc(C(=O)NCc3cccnc3N3CCOCC3)c2)cc1Cl (10 µM) | -0.147 | 108% (inactive) |
| Cn1cc(C(=O)C(=O)N[C@H]2CN3CCC2CC3)c2ccccc21 (10 µM) | 0.181 | 97.5% (inactive) |
| Oc1ccc(C(O)CNCCCCCCNCC(O)c2ccc(O)c(O)c2)cc1O (stereo not drawn) [hexoprenaline] (10 µM) | 0.0624 | 116% (inactive) |
| Cn1cc(C2=C(c3cn(CCCSC(=N)N)c4ccccc34)C(=O)NC2=O)c2ccccc21 [bisindolylmaleimide-IX] (0.833333 µM) | 0.0892 | 91% (inactive) |
| COC(=O)Nc1nc2cc(Sc3ccccc3)ccc2[nH]1 [fenbendazole] (0.833333 µM) | 0.126 | 106% (inactive) |
| NS(=O)(=O)c1cc2c(cc1C(F)(F)F)NCNS2(=O)=O [hydroflumethiazide] (10 µM) | 0.112 | 112% (inactive) |
| CC(C)(C)NC(=O)N[C@H](C(=O)N1C[C@H]2[C@@H]([C@H]1C(=O)NC(CC1CCC1)C(=O)C(N)=O)C2(C)C)C(C)(C)C (stereo partly drawn) [Boceprevir] (10 µM) | 0.133 | 100% (inactive) |
| CCN(CC)CCNC(=O)c1cc(Br)c(N)cc1OC [bromopride] (10 µM) | -0.115 | 116% (inactive) |
| COC(=O)/C=C/C(=O)OCCN1C(=O)CCC1=O [diroximel-fumarate] (10 µM) | 0.0691 | 101% (inactive) |
| CC(=O)N(O)C/C=C/c1cccc(Oc2ccccc2)c1 (10 µM) | 0.0937 | 97.5% (inactive) |
| C[C@]12CC[C@H](O)C[C@H]1CC[C@@H]1[C@@H]2CC[C@]2(C)[C@@H](c3ccc(=O)oc3)C[C@H]3O[C@]132 [resibufogenin] (10 µM) | -0.241 | 110% (inactive) |
| CNCCn1c(=O)c2cc(OC)c(OC)cc2c2cnc3cc4c(cc3c21)OCO4 (10 µM) | -0.381 | 118% (inactive) |
| C[N+]12CCC(CC1)C(OC(=O)C(O)(c1ccccc1)c1ccccc1)C2 (stereo not drawn) [clidinium] (10 µM) | -0.064 | 95% (inactive) |
| O=C(Nc1ccccc1F)N[C@H]1N=C(c2ccccc2)c2ccccc2NC1=O (10 µM) | -0.135 | 113% (inactive) |
| CC(C)Oc1ccc(-c2nn([C@@H](C)c3oc4ccc(F)cc4c(=O)c3-c3cccc(F)c3)c3ncnc(N)c23)cc1F (10 µM) | 0.0291 | 106% (inactive) |
| O[C@H]([C@H](O)[C@@H]1CO1)[C@H]1CO1 [dianhydrogalactitol] (10 µM) | -0.0725 | 114% (inactive) |

| Compound | morphology score [1] | SARS-CoV-2 infection rate [2] |
| --- | --- | --- |
| O=C(Nc1cccnc1)c1cc(-c2ccnc(F)c2)ccc1OCc1ccccc1 (10 µM) | -0.0646 | 114% (inactive) |
| Cc1nc2ccccn2c(=O)c1CCN1CCC(C(=O)c2ccc(F)cc2)CC1 [pirenperone] (10 µM) | 0.172 | 108% (inactive) |
| Cc1c(NC(=O)N2CCOCC2)ccc2c1c1ccccc1n2C(C)C (10 µM) | 0.121 | 106% (inactive) |
| COc1ncc(-c2ccc3nccc(-c4ccnnc4)c3c2)cc1NS(=O)(=O)c1ccc(F)cc1F (0.833333 µM) | -0.0933 | 110% (inactive) |
| NC(=O)NC1NC(=O)NC1=O (stereo not drawn) [allantoin] (10 µM) | -0.0426 | 104% (inactive) |
| CCCCCCCCCCCC(=O)O [lauric-acid] (10 µM) | 0.185 | 96.5% (inactive) |
| Nc1ncnc2c1c(-c1cccc(OCc3ccccc3)c1)cn2C1CC(CN2CCCC2)C1 (stereo in doubt) (0.833333 µM) | 0.0762 | 92% (inactive) |
| Nc1nccc(Oc2ccc(NC(=O)c3c[nH]cc(-c4ccc(F)cc4)c3=O)cc2F)c1Cl [metatinib] (10 µM) | 0.551 | 102% (inactive) |
| CCOc1ccc(Cc2nccc3cc(OCC)c(OCC)cc23)cc1OCC [ethaverine] (10 µM) | 0.2 | 100% (inactive) |
| c1ccc2c(c1)sc1ccccc12 [dibenzothiophene] (10 µM) | 0.0443 | 105% (inactive) |
| CCCS(=O)(=O)Nc1ccc(F)c(C(=O)c2c[nH]c3ncc(Cl)cc23)c1F (10 µM) | -0.0271 | 114% (inactive) |
| C[C@@H](CN(C)C)CN1c2ccccc2Sc2ccccc21 (racemic) [alimemazine] (0.833333 µM) | -0.144 | 105% (inactive) |
| Cc1cc(SCc2sc(-c3ccc(C(F)(F)F)c(F)c3)nc2C)ccc1OCC(=O)O (10 µM) | 0.143 | 99.5% (inactive) |
| COC(F)(F)C(Cl)Cl [methoxyflurane] (10 µM) | 0.106 | 100% (inactive) |
| CC(=O)c1ccc2c(c1)C(=O)C1(CC1)O2 [spizofurone] (10 µM) | -0.0677 | 112% (inactive) |
| CC(C)[C@H]1CC[C@H](C(=O)N[C@H](Cc2ccccc2)C(=O)O)CC1 [nateglinide] (10 µM) | 0.0232 | 94.5% (inactive) |
| N#Cc1ccc(NCCNCC(=O)N2CCC[C@H]2C#N)nc1 (10 µM) | -0.0945 | 114% (inactive) |
| C[C@H](CCC(=O)O)[C@H]1CC[C@H]2[C@@H]3C[C@H](O)[C@@H]4C[C@H](O)CC[C@]4(C)[C@H]3CC[C@]12C [Hyodeoxycholic acid (HDCA)] (10 µM) | 0.109 | 102% (inactive) |
| N#Cc1ccc2[nH]c(O)c(-c3ccc(CN4CCOCC4)cn3)c2c1 (10 µM) | -0.238 | 100% (inactive) |
| COc1ccc(/C=C\c2cc(OC)c(OC)c(OC)c2)cc1O [combretastatin-A-4] (10 µM) | 0.000765 | 98.5% (inactive) |

From the supplement of paper PMC13380429
